Inhibition data for 96 molecules are collected here from PubChem BioAssay AID1220 (Sanford-Burnham Center for Chemical Genomics, 2008).

The structures appear in SMILES notation. Screen size: about 190,000 compounds; about 1,300 (0.68%) were called active. This is one part of a sample in which actives are shown more often than they occur. A number with no mark means an inactive call. Cut-off read from the data, not from the text of the source: active = inhibition above about 50%; inactive = the rest.

Sequence of Mannose-6-phosphate isomerase (Homo sapiens) (P34949 whole entry, looked up): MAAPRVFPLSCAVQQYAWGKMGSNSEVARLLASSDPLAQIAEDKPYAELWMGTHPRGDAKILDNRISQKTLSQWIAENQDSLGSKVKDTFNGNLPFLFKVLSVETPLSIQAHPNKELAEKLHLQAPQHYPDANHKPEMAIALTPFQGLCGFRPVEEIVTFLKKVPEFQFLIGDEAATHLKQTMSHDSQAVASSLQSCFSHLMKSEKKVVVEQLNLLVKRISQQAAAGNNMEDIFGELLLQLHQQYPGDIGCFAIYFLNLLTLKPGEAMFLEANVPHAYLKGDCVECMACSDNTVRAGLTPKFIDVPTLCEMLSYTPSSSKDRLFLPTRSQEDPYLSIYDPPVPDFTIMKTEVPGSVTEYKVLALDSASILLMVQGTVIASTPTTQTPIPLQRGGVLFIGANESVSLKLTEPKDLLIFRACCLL

The assay has as its target Mannose-6-phosphate isomerase (Homo sapiens) (UniProt P34949). In words: human PMI inhibitors, high substrate, primary screen, biochemical, fluorescence intensity, high mannose 6-phosphate (AID 1220). As to conditions: recombinant PMI enzyme, coupled fluorescence intensity; at 20 µM; stronger effect = higher value.
In the case of `Cc1nc(SCC(=O)c2ccccc2)n[nH]1`, the inhibition is 51.2% (active).
`O=C(OCC(=O)N1CCCCC1)c1ccccc1SCC(=O)N1CCCCC1`: the inhibition was -4%.
With `COc1ccc(OC)c(NC(=O)NC2(C(F)(F)F)Oc3ccccc3O2)c1`, the inhibition was 58% (active).
For `COc1ccccc1CC(=O)Nc1ccc(O)cc1C(=O)O`, the inhibition is 2.5%.
As for `CC1=CC(=O)C(C(C)C)=C/C1=N/OC(=O)c1cccc([N+](=O)[O-])c1`, the figure is -0.5%; as for `CC1(C)Cc2c(ccc3ccccc23)/C(=C/C(=O)N2CCCCC2)N1`, -2.6%; as for `Cc1ccc(N2C(=O)c3cccc(Oc4ccc(Cl)cc4)c3C2=O)c(C)c1`, 50.4% (active).
`CC1(C)CC(=O)C(/C=N/c2ncccc2C(=O)O)=C(O)C1`: the inhibition was -18.7%.
As for `Cc1oc(C(C)(C)C)c(CN2CCOCC2)c1C(=O)O`, the figure is -2.9%; as for `COC(=O)c1ccc(NC(=S)NC(=O)c2c(Cl)cnn2C)cc1`, -3.2%.
For `CC1CC(NC(=O)c2ncn[nH]2)CC(C)(C)C1` (stereo unspecified), the inhibition is -12.5%.
As for `Cn1ccc2c([N+](=O)[O-])cccc2c1=O`, the inhibition was 23.6%.
As for `COc1nccc(Nc2ccccc2)c1C#N`, the figure is -7.6%; as for `CCn1c(C)c(C(C)=O)c(N2CCN(c3ccccc3)CC2)nc1=S`, -20.8%; as for `CC(C)c1ccc(N2C(=O)CC(Sc3ncn[nH]3)C2=O)cc1` (stereo unspecified), 22.4%.
As for `C(=N\Nc1ccccn1)/c1ccc(N2CCOCC2)cc1`, the inhibition is 23.5%.
Take `O=C(NC1CCCc2ccccc21)c1ccc2c(c1)OCO2` (stereo unspecified): the inhibition is 8.7%.
For the molecule `CCCN1CCN(CCCNC(=O)CCn2nc(-c3ccccc3)ccc2=O)CC1`, the inhibition was -12.2%.
As for `C=CCc1cccc2cc(C(=O)NCc3cccnc3)c(=O)oc12`, the figure is 3.6%; as for `CN1CCc2cc3c(c4c2[C@H]1[C@H](O)c1ccccc1-4)OCO3`, 16.9%; as for `CCCN1C(=O)C(O)(C/C(C)=N/O)c2ccccc21` (stereo unspecified), 3.5%.
`CN(C)N1C(N)=C(C#N)C(c2ccccc2)C2=C1CCCC2=O` (stereo unspecified): the inhibition was 42.1%.
In the case of `CCOC(=O)C1CCN(C(=O)c2c(C)oc3c2C(=O)c2ccccc2C3=O)CC1`, the inhibition is 55.2% (active).
`COCCSc1nnc(NC(=O)C2CCCCC2)s1`: the inhibition is -1.4%.
As for `CCOC(=O)C1(CCc2ccccc2)CCN(Cc2ccc(OC)cc2)CC1`, the figure is 3.3%; as for `CC(=O)c1c(C)nc(-c2ccccc2)nc1N`, -1.3%; as for `O=C(Cc1cccc2ccccc12)NCCOc1ccccc1F`, 23.4%.
For the molecule `CCOC(=O)Cc1csc(NC(=O)NC2(C(F)(F)F)Oc3cc(Cl)c(Cl)cc3O2)n1`, the inhibition was 54.7% (active).
Regarding `CCOC(=O)c1ccc(NC(=S)N(CCN2CCCCCC2)Cc2cccs2)cc1`, the inhibition was 2.9%.
As for `CN1CCN(CC(C)(C)NS(=O)(=O)c2ccc(Cl)cc2)CC1`, the figure is 3.4%.
As for `C=CCn1c(O)c(CN2CCCCC2)c(C)c(C#N)c1=O`, the figure is 70.2% (active); as for `CC(C)CC1C(C#N)=C(N)OC2=C1C(=O)CC(c1ccccc1)C2` (stereo unspecified), 57% (active).
On to `COc1ccccc1OC(C)c1nnc(SCC(=O)Nc2c(C)n(C)n(-c3ccccc3)c2=O)n1-c1ccccc1` (stereo unspecified), for which the inhibition was 6.4%.
Regarding `Cc1c(Cl)cccc1NC(=O)CSc1nnc(CCNC(=O)OC(C)(C)C)o1`, the inhibition is 3.7%.
Regarding `O=[N+]([O-])c1ccc(Cl)c(C2Nc3cccc4cccc(c34)N2)c1`, the inhibition was 60.2% (active).
As for `O=c1oc2c(O)c(O)cc3c(=O)oc4c(O)c(O)cc1c4c23`, the figure is 61.2% (active); as for `CSc1ccccc1NC(=O)CN(C)CC(=O)Nc1ccccc1F`, -13.9%.
As for `CS(=O)(=O)N(Cc1ccccc1)c1ccc(C(=O)N2CCOCC2)cc1`, the figure is 11.2%; as for `Cc1ccc(CN2CCN(Cc3cnc(C)[nH]3)CC2CCO)cc1` (stereo unspecified), 2%; as for `O=c1cc(Nc2ccc3c(c2)OCO3)[nH]c(=O)n1-c1ccc(Br)cc1`, 1.9%.
Regarding `CCOCCCNc1ncc2c(n1)CC(c1ccc(C)cc1)CC2=O` (stereo unspecified), the inhibition was 9.4%.
As for `COc1ccc(NC(=S)Nc2cccc(C(C)=O)c2)cc1OC`, the figure is 50.5% (active); as for `O=C(/C=C/c1ccco1)c1ccc(O)cc1`, 11.9%; as for `O=C(NC(=S)NCCCN1CCOCC1)c1cccc2ccccc12`, 1%.
As for `COc1ccc(C(=O)/C=C/c2ccc(OC)c(O)c2)c(F)c1`, the figure is 62.5% (active); as for `N#CC1=C2SCN(c3ccccc3)CN2C(=O)CC1c1cccs1` (stereo unspecified), -2%.
Consider `Cc1cc(S(=O)(=O)Nc2ccc(N(C)C)cc2)c(C)s1`, for which the inhibition is 10.9%.
For the molecule `O=C(COc1cccnc1[N+](=O)[O-])NCc1ccco1`, the inhibition was 65.7% (active).
On to `CCN1C(=O)C2C(c3cccc(F)c3)NC(CC)(C(=O)OC)C2C1=O` (stereo unspecified), for which the inhibition was 2.1%.
As to `O=C(CCc1c[nH]c2ccccc12)NCC(=O)Nc1ccc(F)c(F)c1F`, the inhibition was -1.9%.
For the molecule `CN1CCN(C(=O)c2ccccc2NC(=O)C(C)(C)C)CC1`, the inhibition is 10.4%.
With `CC(C)C(=O)NC(c1cccs1)c1cc([N+](=O)[O-])c2cccnc2c1O` (stereo unspecified), the inhibition is 46.5%.
For `S=C(NCCN1CCOCC1)N/N=C/c1ccccc1`, the inhibition is 3.7%.
As for `COc1ccc(CN2CCN(c3ccccn3)CC2)c(OC)c1`, the figure is -6.3%.
For the molecule `C=CCNC(=S)Nc1ccccc1`, the inhibition is 9%.
As for `Clc1ccc(C2NCCc3sccc32)cc1` (stereo unspecified), the figure is 10.9%; as for `N#CC1=C(N)C(C#N)(C#N)C(c2ccc[nH]2)C2CCCC=C12` (stereo unspecified), 35.1%; as for `Cc1ccc(NC(=O)CN2C(=O)NC(C)(CCc3ccccc3)C2=O)cc1` (stereo unspecified), 26.7%.
As for `COC(=O)N/N=C/c1cc(Cl)c(OCc2ccc(F)cc2)c(OC)c1`, the figure is -6.1%; as for `Cc1cccc(C(c2c(C)nn(-c3ccccc3)c2N)c2c(C)nn(-c3ccccc3)c2N)c1`, 16.3%; as for `O=C(O)CSCC(=O)Nc1ccc(Cl)cc1C(F)(F)F`, -0.6%.
As for `Cc1cc(C)nc(SCc2ccc(C(=O)N/N=C/c3ccccc3C(=O)O)cc2)n1`, the figure is -6.2%; as for `Cc1ccc(S(=O)(=O)Cn2nnnc2C(C)N2CCN(C(=O)c3ccco3)CC2)cc1` (stereo unspecified), 11.7%; as for `COc1ccc(NC(=S)Nc2cccc(Cl)c2)cc1OC`, 61.4% (active).
On to `CC(=O)c1cnc(Nc2ccc(C)cc2)s1`, for which the inhibition is 1.9%.
On to `C=CCSc1nc(-c2ccc3c(c2)OCO3)cc(C(F)(F)F)c1C#N`, for which the inhibition is 11.5%.
As for `Cc1ccc(S(=O)(=O)/N=C2/C=C(Sc3ncn[nH]3)C(=O)c3ccccc32)cc1`, the inhibition was 88.3% (active).
`O=C(CSC1=NCCS1)Nc1cccc2ccccc12`: the inhibition is 2.9%.
For the molecule `CCSc1nc2sc3c(c2c(=O)n1C1CCCCC1)CCN(C)C3`, the inhibition was -33.5%.
On to `CC(C)c1ccc(NC(=O)COc2ccccn2)cc1`, for which the inhibition is 4.4%.
Take `COc1cccc(C2CC(c3c(Cl)cccc3Cl)n3nc(N)nc3N2)c1` (stereo unspecified): the inhibition is 11.8%.
As for `CN(C)c1ccc(C(=S)N2CCN(c3ccccc3)CC2)cc1`, the figure is 8.2%; as for `COc1cc(NC(=O)Cn2cnc3ccccc3c2=O)c(OC)cc1Cl`, 14.9%.
For the molecule `CCc1nnc(NC(=O)CN2C(=O)c3ccccc3C2=O)s1`, the inhibition was -2.7%.
On to `COc1ccccc1CN1CCNC(=O)C1CC(=O)NCc1csc(C)n1` (stereo unspecified), for which the inhibition was 9.7%.
For the molecule `Cn1cc(Br)c(C(=O)NN2C(=O)C3C4C=CC(C5CC45)C3C2=O)n1` (stereo unspecified), the inhibition was 2.3%.
For the molecule `COc1cc(/C=C(\C#N)C(=O)c2c[nH]c3ccccc23)cc(OC)c1O`, the inhibition is 70% (active).
Take `Cc1cc(C)c(S(=O)(=O)Nc2cccc3nsnc23)c(C)c1`: the inhibition is 19.4%.
Consider `CCOC(=O)/C(C#N)=C/c1cc2ccccc2nc1Cl`, for which the inhibition was 21.1%.
Consider `COc1ccc(C=O)cc1COc1ccccc1F`, for which the inhibition was 8.1%.
With `CC1=C(C#N)c2nc(N)c(C#N)c(C)c2/C1=C\c1ccc(C)cc1`, the inhibition is -35.8%.
As for `O=C(Cc1ccc(Cl)cc1)Nc1cccc(S(=O)(=O)Nc2ccccc2F)c1`, the figure is 10.4%; as for `O=C(O)CC1SC(=O)N(Cc2ccccc2)C1=O` (stereo unspecified), 8.1%; as for `Oc1ccc2ccccc2c1Br`, 52.5% (active).
For the molecule `CCOc1ccc(N2C(=O)/C(=C/c3ccc(C)o3)N(C)C2=S)cc1`, the inhibition was 43.2%.
For the molecule `Cc1nn(-c2cccc(Cl)c2)c(Cl)c1/C=N/NC(=O)c1cccnc1`, the inhibition was 55.5% (active).
As for `O=C(CN1CCN(C(=O)N2CCCCC2)CC1)Nc1ccc(F)cc1`, the inhibition is 6.5%.
As for `COCCCNC(=S)Nc1ccccc1C`, the inhibition was 15.8%.
Consider `COc1ccc(N/C(C)=C/C(=S)Nc2ccccc2)cc1`, for which the inhibition is 50.1% (active).
As for `CCOC(=O)/C=C/C(=O)OCC(=O)Nc1c(Cl)cccc1Cl`, the figure is -9.4%; as for `Fc1ccc(CNC(=S)Nc2ccc(OC(F)F)cc2)cc1`, 5.2%.
As for `CCOC(=O)c1nn(-c2ccccc2)c(=O)c2c(NC(C)=O)scc12`, the figure is 0%; as for `CC(=O)OCCNc1cc(SC(C)C)c2nonc2c1[N+](=O)[O-]`, 52% (active); as for `COCC(C)NC(C(=O)Nc1ccc(C)c(Cl)c1)c1ccccc1` (stereo unspecified), 1.8%.
On to `CCCC(C(=O)NC1CCCC1)N(Cc1ccc2c(c1)OCO2)C(=O)c1snc(C(N)=O)c1N` (stereo unspecified), for which the inhibition was -8.2%.
As for `N#Cc1c2c(c(NCc3ccco3)n3c1nc1ccccc13)CCC2`, the figure is 50.2% (active).
